From PubChem BioAssay (NCI)
Compounds without any hit were thinned out: in the full panel of roughly 83,000, 20% have a hit.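 Compound tested at a single concentration for 48 hours in 96-well plates; a percent growth value below 10 was scored as active.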 Values without a mark were called inactive. The source made the active and inactive calls.

Test system: A549/ATCC NSCLC
Test: NCI-60 one-dose screen, 48 h (100 = growth as untreated, 0 = no growth, -100 = all killed)
Settings: 10 µM unless noted

Row | Structure (SMILES) | growth
1 | NC(=O)n1c(=O)n(-c2cccc(C(F)(F)F)c2)c(=O)c2cc(-c3ccc(F)cc3F)ccc21 | 4.69% (active)
2 | Cn1c(SCC(=O)c2ccco2)nc2ccccc2c1=O | 108%
3 | C=C(C)[C@@H]1CC[C@]2(C(=O)O)CC[C@]3(C)[C@H](CC[C@@H]4[C@@]5(C)C/C(=C/c6ccccn6)C(=O)C(C)(C)[C@@H]5CC[C@]43C)[C@@H]12 | 16.5%
4 | CCc1cc2c(cc1Cl)nc1c(=O)[nH]c(=O)nc-1n2CCOCC(C)(C)C | 75.5%
5 | O=C(Nc1ccc(N2CCOCC2)cc1)Nc1ccc2c(ccn2C(=O)c2cccc(F)c2)c1 | 59.5%
6 | C#CCOc1cccc(-c2nc(N)nc(Nc3ccccc3SSc3ccccc3Nc3nc(N)nc(-c4cccc(OCC#C)c4)n3)n2)c1 | -39.7% (active)
7 | CN1CCN(Cc2ccc(NC(=O)c3cncc(C#Cc4cnc5ccc(OCCCS(C)(=O)=O)nn45)c3)cc2C(F)(F)F)CC1 | -9.65% (active)
8 | CNC(=O)c1cc(-n2ccc3cc(NC(=O)Nc4ccc(N5CCN(C)CC5)c(C(F)(F)F)c4)ccc32)ccn1 | 68.2%
9 | Nc1cc(C(=O)N/N=C\c2ccc(OC(F)F)c(OC3CCCC3)c2)nn1CC(O)c1ccccc1 (centres undefined) | 95.3%
10 | CNC(=O)Nc1ccc(Nc2cc(-c3ccc(-n4cccn4)cc3)[nH]n2)c(C)c1 | 102%
11 | Cc1nc(/N=C(N)/N=C(\N)c2cccc(Br)c2)sc1C | 56.8%
12 | Brc1cccc(-c2cc(-c3ccc4c(c3)OC=CO4)[nH]n2)c1 | 37.5%
13 | Cc1ccc2c(n1)C(=O)C(Cl)=C(Nc1ccc(C)c(C)c1)C2=O | 24.5%
14 | CN1CCN(Cc2ccc(NC(=O)c3cncc(C#Cc4cnc5ccc(N)nn45)c3)cc2C(F)(F)F)CC1 | 38.2%
15 | O=C1[C@@H]2Cc3c([nH]c4ccccc34)[C@@H](c3ccc(Cl)cc3)N2C(=O)CN1C1CCN(Cc2ccccc2)CC1 | 38.6%
16 | CN1CCN(c2ccc(C(=O)/C=C/c3cc(F)cc(C(F)(F)F)c3)cc2)CC1 | 66.2%
17 | CCCc1cc2cc(-n3nc(CC)c4c3CC(C)(C)CC4=O)cc(NC3CCC(O)CC3)c2c(=O)[nH]1 (centres undefined) | 25%

Row | Structure (SMILES) | growth
18 | O=C1[C@@H]2Cc3c([nH]c4ccccc34)[C@H](c3ccc(Br)cc3)N2C(=O)CN1C1CCN(Cc2c(Cl)cccc2Cl)CC1 | 93%
19 | CC1(C)CC[C@]2(C(=O)NCCCCCCN(CCCN)CCCN)CC[C@]3(C)C(=CC[C@@H]4[C@@]5(C)CC[C@H](O)C(C)(C)[C@@H]5CC[C@]43C)[C@@H]2C1 | 93.1%
20 | N#Cc1c(-c2cccs2)cc(-c2cnccn2)nc1SCC(=O)N/N=C/c1ccccc1 | 46.8%
21 | Cc1ccc(S(=O)(=O)NCCCNc2nccc(-c3[nH]c(-c4ccccc4)nc3-c3ccc(F)c(O)c3)n2)cc1 | 80.4%
22 | COc1ccc2c(c1)c(-c1nc(N)nnc1-c1c[nH]c3ccccc13)cn2C | 48.4%
23 | COC(=O)c1ccc(NC2=C(Cl)C(=O)c3nc(C)ccc3C2=O)cc1 | 94.1%
24 | N#Cc1c(-c2cccs2)cc(-c2cnccn2)nc1SCC(=O)N/N=C/c1ccncc1 | 107%
25 | Cc1ccc2c(n1)C(=O)C(Cl)=C(Nc1cccc(C(F)(F)F)c1)C2=O | 105%
26 | C#CCN(C)CCCOc1ccc(NCc2ccc(/C=C/C(=O)NO)cc2)cc1Cl | -3.43% (active)
27 | CC1=C(SCC(=O)OCCCCCC(C)C)C(=O)c2ccccc2C1=O | 105%
28 | Cc1ccc2c(n1)C(=O)C(Cl)=C(Nc1ccc(C#N)cc1)C2=O | 106%
29 | COc1cccc(N2CCN(C3=C(Cl)C(=O)c4ncccc4C3=O)CC2)c1 | 97.2%
30 | Clc1ccc2[nH]cc(-c3cncn3CCc3ccc4c(c3)OCO4)c2c1 | 73.2%
31 | CN1CCN(c2ccc(Nc3nc(NCCNS(=O)(=O)c4ccc5ccccc5c4)c4sccc4n3)cc2)CC1 | 84.3%
32 | Cc1[nH]c(C(=O)Nc2ccc(C(=O)NCC3CCNCC3)cc2OC(C)C)c(Cl)c1Cl | 65.4%
33 | Nc1ncc(-c2ccc3ncnc(NCc4ccccc4)c3c2)cn1 | 41.3%
34 | O=C(NNc1nc2cc(F)cc(F)c2n2cccc12)c1cccnn1 | 17.5%
